# Data from PubChem BioAssay AID977606 (Broad Institute, 2014).
# About 430 (29%) of roughly 1,500 compounds were called active. These entries were drawn from the full list. Measured potencies and affinities stand elsewhere. Values without a mark were called inactive. The rule behind the calls is not given here.
# Test: insulin secretion activators without glucose, dose response, counter-screen for glucose-dependent insulin secretion activators, cell-based, INS-1E, Gaussia luciferase, luminescence, cherry-pick (AID 977606);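 note: 0% = median of neutral control wells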
# Details: INS-1E Gaussia luciferase insulin secretion, no glucose, 100% = twice neutral-control luminescence; series mostly up to 35 µM; activation: at the top concentration
row,SMILES,activation [%]
1,CCOC(=O)c1sc2ncn(/N=C/c3cccnc3)c(=O)c2c1C,-12.6
2,COc1cc(C(=O)Nc2ccn(C)n2)ccc1OC(F)F,7.47
3,O=c1c2ccccc2nc(-c2ccco2)n1/N=C/c1ccco1,-8.39
4,O=c1c2ccccc2nc(-c2ccco2)n1Cc1ccccc1,-3.55
5,O=C([C@H]1O[C@@H](n2ccc(=O)[nH]c2=O)[C@H](O)[C@@H]1O)N1CCN(c2ccc(Cl)cn2)CC1,68.2
6,CCCn1nc(C(=O)NC2CC2)c2ccccc2c1=O,-5.12
7,Cc1nc2ccccc2c(=O)n1CCCN1CCOCC1,-11.5
8,CCOCCCn1c(SCc2ccccc2)nnc1-c1ccncc1,6.18
9,CC(C)c1ccc(NC2CCCN(C(=O)c3cccnc3)C2)cc1 (stereo not given),-5.56
10,COc1ccc(CCn2ccc(O)c(Cc3c(F)cccc3Cl)c2=O)cc1OC,-4.25
11,CCN(C[C@H]1N[C@@](CC)(C(=O)OC)[C@H]2C(=O)N(C)C(=O)[C@@H]12)S(=O)(=O)c1ccc(OC)cc1,-1.45
12,COC(=O)C1=C(C)NC(=S)NC1c1ccc(OC)cc1 (stereo not given),7.53
13,COc1ccc(CCC(=O)NC2CCC(C)CC2)cc1 (stereo not given),-4.09
14,CNc1nc(Nc2ccccc2)nc(OCC(F)(F)F)n1,8.61
15,CCCCN(Cc1nc2ccccc2c(=O)[nH]1)C(=O)c1nn(C)c(=O)c2ccccc12,-9.37
16,c1cn2cc(-c3ccc(CN4CCOCC4)cc3)ccc2n1,-12.3
17,CC(C)CN(C(=O)C1CCCCC1)C1CCS(=O)(=O)C1 (stereo not given),-8.45
18,Cc1ccc(CN(C(=O)c2cccs2)C2CCS(=O)(=O)C2)cc1 (stereo not given),11
19,Cc1c(Cc2ccccc2)sc(NC(=O)C(C)(C)C)c1C(N)=O,38.4
20,Cc1c(Cc2ccccc2)sc(NC(=O)c2ccco2)c1C(N)=O,-3.42
21,COC(=O)c1cc(S(=O)(=O)NCC2CCN(Cc3cc(C)ccc3C)CC2)c[nH]1,8.92
22,Cc1ccc(C)c(OCC(=O)Nc2cc(NC(=O)COc3cc(C)ccc3C)cc(C(=O)O)c2)c1,-15.1
23,Cc1ccc(C)c(OCC(=O)NCC(C)(C)N2CCOCC2)c1,-11.9
24,O=C1CC(=O)Nc2cc(S(=O)(=O)NCc3cccs3)ccc2N1,-3.25
25,O=C1CSC(c2cccc(O)c2)N1Cc1ccccc1 (stereo not given),-0.893
26,CC(C)Cc1nc2oc3c(NCc4cccnc4)ncnc3c2c2c1CCC2,-15
27,CCOC(=O)C1CCCN(C(=O)c2ccccc2OC(F)(F)F)CC1 (stereo not given),1.8
28,CN(C)N1C(N)=C(C#N)C(c2ccc(F)cc2)C2=C1CCCC2=O (stereo not given),7.12
29,O=C(O)c1ccc(-n2nc(-c3ccccc3)c3ccccc3c2=O)cc1,-3.75
30,O=c1c2ccccc2c(-c2ccccc2)nn1-c1ccccn1,-6.35
